D2 ag-1: D2 dopamine receptor (human) agonism; P14416; activation, % at 2 µM; actives 0.53% (n = 340,000); AID 485358; HEK293 T-REx D2 cells, calcium flux agonist mode;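 active = activation over 3 SD above normal in the single-dose calcium agonist read, cut at about 30% in these data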
Target sequence (P14416 whole entry, looked up): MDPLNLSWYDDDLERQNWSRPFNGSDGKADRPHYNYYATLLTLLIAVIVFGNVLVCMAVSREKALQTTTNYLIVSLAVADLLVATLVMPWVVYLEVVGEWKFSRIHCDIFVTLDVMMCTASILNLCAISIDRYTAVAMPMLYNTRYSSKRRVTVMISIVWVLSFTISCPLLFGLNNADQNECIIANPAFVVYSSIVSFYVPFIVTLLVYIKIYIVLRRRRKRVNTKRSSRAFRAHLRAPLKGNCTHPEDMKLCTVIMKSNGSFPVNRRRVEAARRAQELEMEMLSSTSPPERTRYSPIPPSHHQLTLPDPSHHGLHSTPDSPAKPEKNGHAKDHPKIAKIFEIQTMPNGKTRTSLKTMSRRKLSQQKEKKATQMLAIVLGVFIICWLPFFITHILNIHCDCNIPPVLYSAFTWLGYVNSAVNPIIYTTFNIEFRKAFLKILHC
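Tetracycline-induced HEK293 Trex cells with D2 receptor force-coupled to calcium signaling, plated overnight at 30 C and loaded with no-wash calcium dye. Calcium flux read kinetically for 180 s after compound addition; responses flag agonists.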
D2 ag-2: agonists of human D2 dopamine receptor (beta-arrestin). P14416. DiscoveRx PathHunter D2 beta-arrestin, luminescence, 90 min; 100% = 57 uM dopamine signal. activation, % (no concentration beside the values). actives 0.084% (n = 360,000). AID 624465; in the data active = activation above about 40%; inconclusive = between about 15% and that limit
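Agonist mode: compounds alone added to overnight-plated D2 PathHunter cells for 90 min at 37 C, with 57 uM final dopamine (EC100) defining full response. Beta-arrestin recruitment detected by chemiluminescent reagent, read after 1 h at ambient temperature.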
D2 PAM-1: positively modulates the human D2 dopamine receptor allosterically | potentiation, % at 10 µM | HEK293 T-REx D2, calcium flux, EC20 dopamine potentiation | actives 0.34% (n = 340,000) | P14416;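 active = potentiation over 3 SD above the plate norm, cut at about 30% in these data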
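Tetracycline-induced HEK293 T-REx cells force-coupled to calcium signalling expressed D2; compounds were pin-added after a 10 s baseline, read kinetically 180 s, then an EC20 dopamine challenge followed with a further 180 s calcium read.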
D2 antagonist: antagonists of human D2 dopamine receptor; actives 2% (n = 340,000); HEK293 TREx D2 cells, calcium flux, dopamine EC80; AID 485344; inhibition, % at 10 µM; P14416; in the data active = inhibition above about 30%; inactive = below that, where a call was filed
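Measurement of antagonist activity uses fluorescent calcium dye in inducible HEK293 T-REx D2 cells: 10 s baseline, compound addition with 180 s read, EC80 dopamine addition with a further 180 s read.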
D2 PAM-2: human D2 receptor positive allosteric modulation; potentiation, % (no concentration beside the values); DiscoveRx D2 beta-arrestin cells, luminescence, 90 min; 100% = 57 uM dopamine signal; actives 0.23% (n = 360,000); in the data active = potentiation above about 50%; inconclusive = mostly about 30% to 49%
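PathHunter D2 cells, attached overnight at 37 deg C, received compound in DMSO plus dopamine at EC20 (50 nM final) for 90 min at 37 deg C. Beta-arrestin recruitment was read as luminescence after 1 h with detection reagent at ambient temperature.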
Numbers stand for hits; - = inactive; ? = inconclusive; . = no result shown. In the library only some 2.4% were active in any assay of this set; here they are far more common.

SMILES	D2 ag-1	D2 ag-2	D2 PAM-1	D2 antagonist	D2 PAM-2
COCCCn1c(N)c(-c2nc3ccccc3n2C)c2nc3ccccc3nc21	39	-	-	-	-
O=C(Cc1cn2ccsc2n1)OCc1ccccc1	-	-	-	32	-
CCCN1CCC(=O)N([C@H](COc2ccccc2)Cc2ccccc2)CC1	-	-	-	39	-
Cc1nc2ccc(S(=O)(=O)N(CC(=O)Nc3cccc(C)c3C)Cc3ccccc3)cc2s1	-	.	-	.	.
CCOc1cc(C(=O)Nc2ccc3c(c2)OCO3)ccc1OCCOc1ccccc1Cl	-	-	-	32	-
Cc1cccc(OCC(=O)O/N=C(\N)Cc2ccc(Cl)cc2)c1	-	-	33	-	-
Cc1ccc(-c2ccc([C@H]3[C@H]4C=CC[C@@H](C)[C@@H]4C(=O)N3Cc3ccccc3)c(F)c2)cc1	-	-	-	33	-
CCN(CC)c1ccc(/C=C(/C#N)C(=O)NC(C)C)o1	-	-	-	-	-
Cc1ccc(OCC(=O)Nc2nnc(SCc3cc(=O)c4ccccc4[nH]3)s2)cc1	-	.	-	.	.
CCOc1ccc(C(C)=O)cc1CN1C(=O)c2ccccc2S1(=O)=O	-	-	-	34.0	-
O=C(Nc1nnc(S(=O)(=O)N2CCOCC2)s1)c1ccccc1F	-	-	-	-	-
CC(=O)Nc1ccc(OC(=O)c2ccc(Br)c([N+](=O)[O-])c2)cc1	-	-	-	30.1	-
O=C(NC1CC2CCCC(C1)N2Cc1ccccc1)c1cccc(F)c1 (stereo unspecified)	-	-	-	84	-
Cc1nc2sc(C(c3ccccc3)N3CCN(C)CC3)c(O)n2n1 (stereo unspecified)	-	-	-	46.7	-
Cc1ccc(-c2c[n+](Cc3ccc(Cl)c(Cl)c3)c3n2CCC3)cc1	-	-	-	30	-
COc1cccc(Nc2nc(=O)[nH]nc2C)c1	-	-	.	34	-
Cc1cc(C)c(O)c(-c2cc(C(=O)Nc3ccc(S(=O)(=O)N4CCOCC4)cc3)[nH]n2)c1	-	-	35.8	-	-
O=C(CCCCCCN1C(=O)c2ccccc2C1=O)NC1CCCCC1	-	-	-	32.5	-
CCOC(=O)c1cnn(Cc2ccccc2)c1N	-	-	-	-	-
COc1ccccc1OCC(=O)N(Cc1ccco1)Cc1ccccc1F	.	.	-	.	.
COCCNC(=O)c1ccc(CS(=O)(=O)c2ccccc2OC)o1	-	-	-	-	-
Cc1nn(-c2ccccc2)c(C)c1NC(=O)COC(=O)[C@@H](NC(=O)c1ccccc1)C(C)C	-	-	-	36	-
O=C(c1ccc(CN2CCc3ccccc3C2)cc1)N1CCCCC1	-	-	-	35	-
COC(=O)/C(C#N)=C1/SC=C(C)N1c1ccccc1	.	-	34.4	.	-
CC(C)=CCN1CCN(CCC2=C(C)CCCC2(C)C)CC1CCO (stereo unspecified)	-	-	-	60.9	-
SMILES	D2 ag-1	D2 ag-2	D2 PAM-1	D2 antagonist	D2 PAM-2
COc1ccc(C(=O)Nc2nnc(SCc3cc(=O)c4cc(C)ccc4[nH]3)s2)cc1OC	-	.	-	.	.
Cc1cccc(C(C)C)c1NC(=O)COC(=O)CN1C(=O)C2CC=CCC2C1=O (stereo unspecified)	-	-	-	-	-
O=C(Nc1ccccc1Br)C1CCCN(S(=O)(=O)c2cccc3nsnc23)C1 (stereo unspecified)	-	.	-	.	.
Cc1noc(C)c1NC(=O)N(C)C[C@H]1Oc2c(NS(=O)(=O)c3cn(C)cn3)cccc2C(=O)N([C@H](C)CO)C[C@@H]1C	.	-	.	.	-
O=c1cc(CN2CCN(c3ccccc3)CC2)nc2scc(-c3ccccc3)n12	-	?	-	-	-
CCOC(=O)c1cc(C)[nH]c(=O)c1C#N	-	-	-	-	62.1
Cc1c(C)n(-c2ccccc2)c2ncnc(NCCN(C)C)c12	-	-	-	39.7	-
Cc1ccc(-n2ncc(C#N)c2/N=C/N2CCN(C)CC2)cc1	-	-	-	37.3	-
COc1ccc(-c2nnc(SCc3ccccn3)n2C)cc1	-	-	-	-	-
CCN(CC)CCCCN1c2ccccc2Sc2ccccc21	-	-	-	47	-
CCc1c(C(=O)N/N=C/c2cn[nH]c2-c2ccc(F)cc2)csc1C	-	-	-	71.1	-
COc1cccc(C(=O)Nc2cccc(-c3cn4ccsc4n3)c2)c1OC	-	.	-	.	.
CCOC(=O)C1CCN(C/C=C/c2ccccc2[N+](=O)[O-])CC1	-	-	-	48.4	-
O=C1N[C@@H](Cc2ccccc2)[C@@H](c2ccco2)O1	-	-	-	32	-
OCCCNc1ncnc2sc3c(c12)CCN(Cc1ccccc1)C3	-	-	-	-	-
Cc1cc(C)c(Cn2c(=O)n(CCCC(=O)NCc3ccc4c(c3)OCO4)c(=O)c3sccc32)c(C)c1	.	.	-	.	.
Cn1nccc1NC(=O)Nc1ccccc1	-	-	-	-	-
Cn1ccc2cc(S(=O)(=O)N3CCN(C(=O)Nc4ccc(F)cc4F)CC3)ccc21	-	.	.	.	.
COc1ccccc1N1CCN(C(=O)c2ccco2)CC1	.	-	.	.	-
Cc1ccccc1NC(=O)c1ccccc1NC(=O)c1ccco1	-	-	-	-	-
NC(=O)NC(Cc1ccccc1)C(=O)NNC(=O)COc1ccccc1Cl (stereo unspecified)	.	-	.	.	-
CCCN1C=CC(=CC=C(C#N)C#N)C=C1	-	-	-	-	-
COc1ccc(OCC(O)CNC(=O)Nc2cc(F)ccc2C)cc1 (stereo unspecified)	-	-	-	38	-
CCC(C)C(NC(=O)c1ccccc1NC(=O)c1ccco1)C(=O)NNC(=O)c1ccncc1 (stereo unspecified)	-	-	-	-	-
COc1ccc(S(=O)(=O)N2CCCCCC2)cc1N	-	-	-	-	-
SMILES	D2 ag-1	D2 ag-2	D2 PAM-1	D2 antagonist	D2 PAM-2
COc1cccc(-n2nnc3c(=O)n(CC(=O)OCc4ccccc4)cnc32)c1	-	-	50.4	-	-
COC(=O)c1cccc(-c2ccc(/C=N/N3C(=O)C4C5C=CC(C6CC56)C4C3=O)o2)c1 (stereo unspecified)	-	-	-	32	-
O=C(NCC1CCCN1S(=O)(=O)c1cccs1)C(=O)Nc1ccccc1Cl (stereo unspecified)	-	-	-	-	-
COc1ccccc1C1CCN(Cc2cccc3ccccc23)CC1	-	-	-	81.6	-
O=C(c1cccc(Cl)c1)N1c2ncnn2C2(CCCCC2)[C@@H]2CCCC[C@@H]21	-	.	-	.	.
FC(F)(F)c1ccc(Oc2ccccc2Cl)nc1	-	-	-	-	-
Cc1c(C(=O)NCCC2=CCCCC2)oc2ccc(S(=O)(=O)N3CCOCC3)cc12	-	-	-	-	-
CCCC(=O)NCCc1nc2ccccc2n1Cc1c(F)cccc1Cl	.	.	-	.	.

Assay outcomes from PubChem.
